Assay results as given in PubChem BioAssay (NCI).
About 79,000 compounds went through this panel and 15% of them were active in at least one assay; those are over-represented in the sample as a whole. Values without a mark were called inactive. The source made the active and inactive calls. Cut-off read from the data, not from the text of the source: active = growth inhibition above about 70%; inactive = the rest.

How the values were obtained:
[1] = NCI Yeast Anticancer Drug Screen. Data for the rad50 strain (AID 155);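 note: 0% = growth of vehicle-only cultures of the same strain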; conditions: S. cerevisiae rad50 strain growth inhibition, active compounds read high
Summary of the method: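 Compounds were tested on a yeast strain with an engineered DNA damage repair alteration; the reported value is growth inhibition normalised to vehicle treatment.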

[2] = NCI Yeast Anticancer Drug Screen. Data for the mec2-1 strain (AID 157); conditions: S. cerevisiae mec2-1 strain, active compounds read high
Summary of the method: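 Growth inhibition is read against vehicle-treated controls after compound exposure of the mec2-1 yeast strain, which is defective in DNA damage repair or cell cycle control.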

[3] = NCI Yeast Anticancer Drug Screen. Data for the sgs1 mgt1 strain (AID 161);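 note: 0% = growth of cultures given vehicle only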; conditions: S. cerevisiae sgs1 mgt1 strain, active compounds read high
Summary of the method: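 Growth of a repair-deficient yeast mutant was monitored after compound treatment and expressed as inhibition relative to vehicle-treated cultures.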

[4] = NCI Yeast Anticancer Drug Screen. Data for the cln2 rad14 strain (AID 165);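 note: 0% = growth equal to vehicle treated cultures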; conditions: S. cerevisiae cln2 rad14 strain, active compounds read high
Summary of the method: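 Growth inhibition, relative to vehicle-treated controls, is the read-out. The test organism is a yeast strain with defined genetic alterations, cln2 rad14.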

[5] = NCI Yeast Anticancer Drug Screen. Data for the bub3 strain (AID 167); conditions: S. cerevisiae bub3 mutant strain, active compounds read high
Summary of the method: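 Growth of a checkpoint-deficient yeast mutant is measured after compound exposure. Values represent inhibition relative to vehicle.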

[6] = NCI Yeast Anticancer Drug Screen. Data for the mlh1 rad18 strain (AID 175); conditions: S. cerevisiae mlh1 rad18 strain growth inhibition, active compounds read high
Summary of the method: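 Cells of a genetically altered yeast strain, deficient in DNA damage repair, were treated with compound. Their growth was then compared with that of vehicle-treated cultures to give inhibition.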

[7] = at 5.0 µM (retest, dose inferred, filed as 0.5)
[8] = at 50.0 µM (retest, dose inferred, filed as 5.0)

| SMILES | growth inhibition [1, 7] | growth inhibition [1, 8] | growth inhibition ([1]; at 50.0 µM) | growth inhibition [2, 7] | growth inhibition [2, 8] | growth inhibition ([2]; at 50.0 µM) | growth inhibition [3, 7] | growth inhibition [3, 8] | growth inhibition ([3]; at 50.0 µM) | growth inhibition [4, 7] | growth inhibition [4, 8] | growth inhibition ([4]; at 50.0 µM) | growth inhibition [5, 7] | growth inhibition [5, 8] | growth inhibition ([5]; at 50.0 µM) | growth inhibition [6, 7] | growth inhibition [6, 8] | growth inhibition ([6]; at 50.0 µM) |
| --- | --- | --- | --- | --- | --- | --- | --- | --- | --- | --- | --- | --- | --- | --- | --- | --- | --- | --- |
| CSc1nc2c(c(=O)[nH]1)C1C=C(C)CCC1C(C)(C)C2 (stereo not given) | -5% | 97% (active) | 52.1% | -5% | 97% (active) | 56.1% | 0% | 97% (active) | 56% | -3% | 96% (active) | 69.2% | 10% | 97% (active) | 53.8% | -10% | 97% (active) | 51.6% |
| CN(C)CC(CN(C)C)C(=O)c1ccc(Oc2ccc(Cl)cc2)cc1 | 72% (active) | 98% (active) | 7.8% | 60% | 99% (active) | 52.3% | 85% (active) | 99% (active) | 50.9% | 36% | 98% (active) | 5.15% | 72% (active) | 99% (active) | 51.6% | 92% (active) | 98% (active) | 6.95% |
| O=C(CC(O)(c1ccccc1)c1ccc(Cl)cc1)NC(=O)c1ccccc1O (stereo not given) | 45% | 93% (active) | 85% (active) | 40% | 98% (active) | 89% (active) | 48% | 97% (active) | 91.6% (active) | 42% | 99% (active) | 89% (active) | 50% | 99% (active) | 86.8% (active) | 53% | 97% (active) | 86.8% (active) |
| Cc1ccc(C)c(S(=O)(=O)Nc2c([N+](=O)[O-])cc([N+](=O)[O-])c3ccccc23)c1 | 30% | 35% | 85.7% (active) | 30% | 40% | 86.6% (active) | 47% | 29% | 87.5% (active) | 32% | 54% | 86% (active) | 20% | 30% | 79.8% (active) | 34% | 59% | 83.6% (active) |
| COc1ccccc1NC(c1ccccc1)c1ccc2cccnc2c1O (stereo not given) | 2% | 50% | 81.2% (active) | 3% | 60% | 49.2% | 7% | 45% | 73.2% (active) | -7% | -1% | 15.2% | -5% | 18% | 2.9% | -23% | 44% | 75% (active) |
| CCC(C(=O)CCN(C)C)(c1ccccc1)c1ccccc1 | 67% | 99% (active) | 99.5% (active) | 49% | 99% (active) | 99.6% (active) | 80% (active) | 99% (active) | 99.3% (active) | 19% | 99% (active) | 99.3% (active) | 59% | 99% (active) | 99.8% (active) | 80% (active) | 99% (active) | 99.5% (active) |
| O=S1(=O)CC=C1c1ccccc1 | 8% | 78% (active) | 96.3% (active) | 8% | 92% (active) | 96.5% (active) | 7% | 89% (active) | 94.8% (active) | 5% | 61% | 73.8% (active) | 2% | 84% (active) | 95.2% (active) | 2% | 92% (active) | 97.7% (active) |
| OCC(O)C(O)C(O)C(/C=N/Nc1ccccc1)=N\Nc1ccccc1 (stereo not given) | 4% | -3% | 51.4% | -1% | -1% | 4.95% | 20% | 16% | 70.7% (active) | -41% | 4% | -0.65% | 1% | -89% | 4.3% | 16% | 4% | 30.4% |
| CC(C)c1ccc(C(C)C)c(O)c1O | 13% | 72% (active) | 82% (active) | 24% | 73% (active) | 87.3% (active) | 22% | 79% (active) | 88% (active) | 21% | 63% | 53.2% | 7% | 67% | 87.2% (active) | 7% | 94% (active) | 69.8% |
| S=c1[nH]c(-c2ccccc2)cs1 | -2% | 77% (active) | 79.5% (active) | 0% | 71% (active) | 85.1% (active) | 0% | 83% (active) | 92% (active) | -15% | 73% (active) | 80.2% (active) | -24% | 89% (active) | 74% (active) | 1% | 89% (active) | 89.5% (active) |
| CCCSc1ncnc2nc(C)[nH]c12 | -1% | -1% | 6.9% | 3% | -7% | -14.5% | -2% | -3% | 2.25% | 0% | -1% | 39.6% | -1% | -6% | 1.85% | 0% | 0% | -8.25% |
| NC(C(=O)O)C1=CCCCCC1 (stereo not given) | 2% | -6% | 49.5% | 20% | 66% | 13.8% | 6% | -1% | 9.35% | 12% | 54% | -6.65% | 63% | 98% (active) | -5.95% | -3% | -4% | 15.4% |
| COc1cc2c(cc1OC)NCC1COc3c(ccc(OC)c3OC)C1=N2 (stereo not given) | 12% | 14% | -44.9% | 14% | 8% | -6.65% | 15% | 17% | -18.4% | 19% | 17% | 11.1% | 17% | 22% | 16% | 12% | 24% | -37.8% |
| C[n+]1c(-c2cccc(OCCCCCCCCCCOc3cccc(-c4c5cc(N)ccc5c5ccc(N)cc5[n+]4C)c3)c2)c2cc(N)ccc2c2ccc(N)cc21 | 99% (active) | 81% (active) | 79.4% (active) | 99% (active) | 84% (active) | 84.4% (active) | 99% (active) | 85% (active) | 87.9% (active) | 99% (active) | 86% (active) | 88% (active) | 99% (active) | 80% (active) | 84.2% (active) | 97% (active) | 68% | 87.7% (active) |
| CSC(=S)n1nc(-c2ccccc2)c(N=Nc2ccccc2[N+](=O)[O-])c1C | -1% | 92% (active) | 97% (active) | -4% | 96% (active) | 96.2% (active) | 5% | 96% (active) | 97% (active) | -12% | 94% (active) | 92% (active) | 0% | 95% (active) | 94.3% (active) | -1% | 93% (active) | 98% (active) |
| Cn1c(=O)c2c(O)c(-c3ccccc3)c(=O)n3c4ccccc4n(c1=O)c23 | 19% | 48% | 51.3% | 21% | 51% | 27.6% | 28% | 68% | 64.5% | 7% | 34% | 19.7% | 10% | 30% | 25.9% | 18% | 59% | 50.1% |
| Cc1ccc(S)c(S)c1 | 65% | 53% | 63.4% | 52% | 34% | 35.9% | 44% | 28% | 39.3% | 81% (active) | 93% (active) | 77.7% (active) | 92% (active) | 93% (active) | 64.6% | 95% (active) | 93% (active) | 41.5% |
| COc1cccc2c1C(=O)c1c(O)c3c(c(O)c1C2=O)C[C@@](O)(C(=O)CO)C[C@@H]3OC1CC(N(C)C)C(O)C(C)O1 (stereo not given in full) | 94% (active) | 95% (active) | 90.1% (active) | 96% (active) | 97% (active) | 91.8% (active) | 97% (active) | 97% (active) | 91.2% (active) | 96% (active) | 95% (active) | 88.8% (active) | 95% (active) | 97% (active) | 89.3% (active) | 94% (active) | 94% (active) | 90.7% (active) |
| CCCCCCCCCCCC[N+]1(C)CCCC1c1cccnc1 (stereo not given) | 19% | 97% (active) | 50.5% | 13% | 98% (active) | 97.5% (active) | 4% | 98% (active) | 51.9% | 5% | 98% (active) | 94.3% (active) | 27% | 92% (active) | 97.5% (active) | 19% | 97% (active) | 96.9% (active) |
| C=C(Br)CN(C)CC(=C)Br | 0% | 40% | 82% (active) | 7% | -19% | -17.1% | 4% | -10% | 22.2% | -15% | -50% | 0.15% | -2% | 5% | -15% | -6% | 25% | 62.5% |
